# High-throughput results deposited in PubChem by National Center for Advancing Translational Sciences (NCATS).
# HCMV inh: human cytomegalovirus inhibition. HFF cells, HCMV-luciferase reporter, 72 h; active compounds read low. activity change, negative = inhibition, % at 57.5 µM. 410,000 tested, 4.5% active. AID 1259415; in the data active means activity change below about -60%; inconclusive means no clear call, values can overlap the other calls; inactive means above about -39%
#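 Steps: HFFs plated, 16 h 37C; compounds added; HCMV-luciferase added to MOI 1 PFU/cell; 72 h 37C; OneGlo reagent, 5 min room temperature; luminescence read, normalized to controls.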
# Vaccinia mCherry: inhibitors of vaccinia virus infection (mCherry reporter signal). Vaccinia virus mCherry reporter infection, fluorescence. Potency, µM (doses to about 36.5 µM), without a hit: top-dose activity change, negative = inhibition, most hits filed as inhibitors. 310,000 tested, 0.63% active; calls by dose curve; tested in A549 cells; further: potency means the concentration at half of the fitted maximal effect; nearly all actives have a fitted effect of over 35% in size
# Giardia FBPA inh: inhibitors of Giardia lamblia fructose-1,6-bisphosphate aldolase; 290,000 tested, 0.71% active; purified Giardia FBPA; Potency, µM (doses to about 59.6 µM), for inactives: at the highest dose activity, negative = inhibition, usual class: inhibitors; AID 2451; A8B2U2; further: potency means the concentration at half of the fitted maximal effect; nearly all actives have a fitted effect of over 55% in size
# Target sequence (A8B2U2 whole entry, looked up): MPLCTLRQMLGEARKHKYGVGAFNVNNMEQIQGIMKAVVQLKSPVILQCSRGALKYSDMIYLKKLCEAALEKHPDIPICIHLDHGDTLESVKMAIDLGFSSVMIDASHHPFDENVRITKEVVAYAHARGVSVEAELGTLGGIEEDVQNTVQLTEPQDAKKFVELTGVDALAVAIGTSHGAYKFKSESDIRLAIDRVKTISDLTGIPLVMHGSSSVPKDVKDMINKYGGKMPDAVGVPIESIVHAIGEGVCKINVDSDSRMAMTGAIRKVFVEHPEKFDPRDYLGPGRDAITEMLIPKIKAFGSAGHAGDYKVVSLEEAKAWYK
#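 Giardia FBPA (40 nM reagent) was preincubated 10 min at RT with compound (up to 57.5 uM final), then substrate plus GAPDH/TPI/NAD/arsenate coupling system with diaphorase/resazurin was added; resorufin fluorescence (525/598 nm) was read after 20 min.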
# VACV Venus inh: inhibitors of vaccinia virus (Venus reporter); Vaccinia virus Venus reporter expression, fluorescence; Potency, µM (highest dose often 36.5 µM), for inactives: at the highest dose activity change, negative = inhibition, usual class: inhibitors; 330,000 tested, 0.46% active; calls by dose curve; tested in A549 cells; further: potency means the concentration at half of the fitted maximal effect; nearly all actives have a fitted effect of over 30% in size
# HCV inhibitor: inhibitors of hepatitis C virus infection. Huh7.5.1 HCVcc-Cre infection, luciferase reporter, 44 h. Potency, µM (doses to about 41.8 µM), without a hit: at the highest dose activity change, negative = inhibition, hits mostly inhibitors. 340,000 tested, 3.4% active; further: potency means the concentration at half of the fitted maximal effect
#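 Whole-lifecycle infectious HCVcc-Cre system; cells 1,000/well, compound then virus (~0.5 moi) added 4 h after plating, 44 h culture. Luciferase read 15 sec following 15 min substrate incubation, room temp.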
# FMDV inh: blocks foot and mouth disease virus; FMDV antiviral cell-based qHTS; Potency, µM (series often up to 57.9 µM), inactives show top-dose activity change, negative = inhibition, actives largely listed as inhibitors; 410,000 tested, 1.2% active; AID 1159524; calls by dose curve; tested in HEK293T cells; further: read-out not given here; potency means the concentration at half of the fitted maximal effect; nearly all actives have a fitted effect of over 45% in size
# Numbers without * were called inactive; i = inactive; ? = inconclusive; nt = not tested or not shown; + = active, no number; ! = repeats disagree; [ ] = remark or other dose. Only some compounds are listed: those with a hit (about 7.5% of all), similar ones and a draw of the others. Unless noted, the call rests on the fitted dose curve; in most records, active means well fitted curve in the direction sought with a large enough effect; inconclusive means small, poorly fitted or top-dose-only effect, or another doubt; inactive means no such curve, though single readings can be large; an effect the other way counts as inactive or inconclusive. On the % scale 0 is the no-effect control and ±100 the full control effect.
SMILES,HCMV inh,Vaccinia mCherry,Giardia FBPA inh,VACV Venus inh,HCV inhibitor,FMDV inh
CC(C)NC(=O)/C(C#N)=C/c1cccc(NC(=O)c2ccccc2Cl)c1,41,-13%,-3%,-9%,-2%,14µM*
CN(C)c1ccc(S(=O)(=O)N2CCCCC2)cc1NC(=O)CCNC(=O)c1ccc(Cl)cc1,30,-24%,nt,-17%,-8%,-3%
CCOc1ccc(NC(=O)CSc2nc3nc4c(cc3c(=O)n2CC)COC(C)(C)C4)cc1,-27,15%,-1%,0%,3.2µM*,-15%
Cc1c(Cl)cccc1NS(=O)(=O)c1ccc(-c2cnc(C3CC3)o2)cc1,-80*,?,nt,-25%,nt,-17%
Cc1ccc[n+](Cc2ccc([N+](=O)[O-])cc2)c1,-8,nt,4%,nt,9%,2%
CC(=O)Nc1ccc2c(c1)CCc1ccccc1-2,-9,-26%,-2%,-6%,-21%,32%
CC(=O)Nc1cccc(NC(=O)c2ccc3[nH]c(C)c(C)c3c2)c1,16,-18%,-17%,-10%,-17%,-5%
CN(C)c1ccnc2sc(C(=O)NCc3ccccc3)c(N)c12,-23,i,3%,-13%,13µM*,nt
CCCNC(=O)c1ccc2c(=O)c(O)c(-c3ccc(Cl)c([N+](=O)[O-])c3)[nH]c2c1,6,-3%,-4%,-6%,5µM*,-14%
O=C1c2ccccc2S(=O)(=O)N1Cc1nc2ccccc2s1,-73*,-13%,-3%,-4%,20%,?
O=S(=O)(c1ccccc1)c1cnn(-c2ccccc2)c1-c1ccc(F)cc1,-61*,nt,-5%,nt,?,?
CCCCN(CCCC)C1=C(C(=O)c2ccccc2)N(CC)S(=O)(=O)c2ccccc21,-32,-10%,nt,-14%,nt,-29%
CC(=O)Nc1ccc(OCc2cccc3ccccc23)cc1,-79*,nt,4%,nt,-13%,0%
Cc1cc(NC(=O)c2ccc(C#N)cc2)n(-c2ccccn2)n1,-7,i,6%,-10%,?,-16%
CCOC(=O)C1=C(C)NC(C)=C(C(=O)OC)C1c1cccc(Cl)c1Cl (centres undefined),-68*,-27%,-12%,-18%,2%[8.37 µM],-5%
O=C(Oc1ccc(F)cc1)c1cccnc1,-4,nt,8%,nt,2%,-11%
Cc1ccc(C(=O)N2CC=C(c3ccccc3)CC2)o1,-37,i,nt,-7%,11µM*,1%
CCOC(=O)[C@]12CCCC=C1N(Cc1cccc3ccccc13)C(=O)[C@H](CC(=O)NCc1ccc(OC)c(OC)c1)C2,-76*,?,nt,?,nt,?
CCSc1nc2c(c(=O)[nH]c(=O)n2C)n1CC(O)COc1ccccc1C (centres undefined),44,nt,-11%,nt,?,20µM*
COc1cc(NC(=O)c2cccc(C)c2)c(OC)cc1NC(=O)CN1CCOCC1,-36,-2%,-16%,-19%,?,-2%
CCOc1ccc(Br)cc1CC(=O)O,37,nt,nt,1%,22%,-17%
C#CCOCCOCCOCCNc1nc(N2CCN(C(=O)CCCCCCCCCCNC(=O)[C@H](CO)n3cc(CCCCCN)nn3)CC2)nc(N2CCN(C(=O)CCCCCCCCCCNC(=O)[C@H](CCCN=C(N)N)n3cc(C[C@@H](C)CC)nn3)CC2)n1,nt,nt,nt,nt,-14%,nt
CC(=O)c1ccc2c(c1)N(C)c1ccccc1S2,23,-12%,0%,-16%,?,-6%
CCN(CC)c1cc(C)c2cc(NC(=O)/C=C/c3ccccc3OC(C)C)ccc2n1,?,-14%,nt,-15%,nt,-29%
O=C(COc1ccc(F)cc1)Nc1ccc2nc(SCC(=O)N3CCCC3)sc2c1,-21,-11%,nt,-10%,nt,?
SMILES,HCMV inh,Vaccinia mCherry,Giardia FBPA inh,VACV Venus inh,HCV inhibitor,FMDV inh
COc1ccc(CNC(=O)c2cccc3c(-c4cnn(C)c4)coc23)cc1OC,?,-29%,nt,-16%,nt,16µM*
CCOC(=O)[C@]12CCC=C1N(Cc1ccc(Cl)cc1Cl)C(=O)[C@H](CC(=O)NCc1cccc3ccccc13)C2,1,-14%,nt,-8%,nt,-12%
Cc1ccc(S(=O)(=O)n2ccc3c(OCCOCCSCC(NC(=O)OC(C)(C)C)C(=O)O)cccc32)cc1 (centres undefined),-2,-17%,0%,-18%,-26%,?
Cc1nn(Cc2ccc(Cl)cc2Cl)c(Cl)c1C(=O)NC1CCCc2ccccc21 (centres undefined),26,i,-2%,-9%,0%,20µM*
Cc1ccc(C)c(N2CCN(C(=O)C34CC5CC(C3)CC(n3nnc(C)n3)(C5)C4)CC2)c1,-38,-16%,-1%,-25%,18µM*,?
Cn1c(/C=C/c2cccc(Br)c2)nc2ccccc2c1=O,-72*,-27%,-2%,?,-85%,9%
CCOC(=O)c1sc(=S)n(C)c1NC(=O)c1ccc(C(C)(C)C)cc1,-73*,-14%,-4%,-23%,-18%,25µM*
CCN1CCN(c2cc(C)c3cc(NC(=O)CCC(=O)Nc4ccc(OC)c(OC)c4)ccc3n2)CC1,20,nt,3%,nt,-20%,-15%
O=c1[nH]c(=S)c2n[nH]nc2[nH]1,nt,21%,nt,-6%,nt,nt
C#CCn1cc(/C=N/Nc2nc3ccccc3[nH]2)c2ccccc21,-69*,?,-5%,?,?,-16%
CCCCc1c(-c2cccc(Cl)c2)ncn1CCc1ccccc1OC,-80*,-14%,nt,-14%,nt,22µM*
OCCC1CN(Cc2cnc(-c3ccccc3)s2)CCN1C1CCCC1 (centres undefined),-66*,i,0%,-17%,?,-27%
CCCCn1nnnc1C(CCc1ccccc1)N1CCC(n2c(=O)[nH]c3ccccc32)CC1 (centres undefined),-101*,?,nt,?,nt,20µM*
Cc1c(N/N=C(\C#N)C(=O)c2ccc(Cl)cc2)c(=O)n(-c2ccccc2)n1C,-100*,11µM*,?,?,?,-2%
COc1ccc(-n2nc(C(=O)NCC(=O)NC3CCCC(C)C3C)c3ccccc3c2=O)c(OC)c1 (centres undefined),-61*,-12%,-14%,0%,-14%,-17%
O=C(CN1CCN(c2ccccc2)CC1)Nc1ccc(OCc2ccccc2)cc1,nt,nt,0%,nt,11µM*,0%
C=CCN=C1S/C(=C/c2cccc([N+](=O)[O-])c2)C(=O)N1CC=C,-74*,nt,0%,nt,?,?
COc1cc(NC(=S)NC(C)(C)C)c(OC)cc1Cl,?,nt,-5%,nt,?,-26%
Cc1ccc(-c2csc(Nc3ccccn3)n2)cc1,-8,?,5%,-9%,-26%,-62%
CC1(C(=O)Nc2cccc3c2CCCC3)CCN1C(=O)CCC1CCCC1 (centres undefined),5,?,nt,-7%,nt,-22%
CC1=C(C(=O)OCc2ccc3c(c2)OCO3)C(c2ccccc2OCc2ccccc2)NC(=O)N1 (centres undefined),-24,-9%,-17%,-25%,10µM*,nt
